Source: PubChem BioAssay (NCI)
About 83,000 compounds went through this panel and 20% of them were active in at least one assay; those are over-represented in the sample as a whole.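 Each cell line was grown in a 96-well plate and treated with one concentration of compound for 48 hours. Values below 10 were considered active.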 Values without a mark were called inactive. Activity calls are given as the source filed them.

Tests used:
Assay in all cases: NCI-60 one-dose screen, 48 h (100 = growth as untreated, 0 = no growth, -100 = all killed)
Settings in all cases: 10 µM unless noted
DU-145 prostate = tested on: DU-145 prostate
K-562 leukemia = tested on: K-562 leukemia
MALME-3M melanoma = tested on: MALME-3M melanoma
MDA-MB-231 breast = tested on: MDA-MB-231 breast
RXF 393 renal = tested on: RXF 393 renal
SF-268 CNS = tested on: SF-268 CNS
SF-295 CNS = tested on: SF-295 CNS
SF-539 CNS = tested on: SF-539 CNS
UACC-257 melanoma = tested on: UACC-257 melanoma
M14 melanoma = tested on: M14 melanoma
HCT-15 colon = tested on: HCT-15 colon
HT29 colon = tested on: HT29 colon
SNB-75 CNS = tested on: SNB-75 CNS
SNB-19 CNS = tested on: SNB-19 CNS
U251 CNS = tested on: U251 CNS
PC-3 prostate = tested on: PC-3 prostate
SK-MEL-5 melanoma = tested on: SK-MEL-5 melanoma
UACC-62 melanoma = tested on: UACC-62 melanoma
LOX IMVI melanoma = tested on: LOX IMVI melanoma
SK-MEL-28 melanoma = tested on: SK-MEL-28 melanoma

| Structure (SMILES) | growth (DU-145 prostate) | growth (K-562 leukemia) | growth (MALME-3M melanoma) | growth (MDA-MB-231 breast) | growth (RXF 393 renal) | growth (SF-268 CNS) | growth (SF-295 CNS) | growth (SF-539 CNS) | growth (UACC-257 melanoma) | growth (M14 melanoma) | growth (HCT-15 colon) | growth (HT29 colon) | growth (SNB-75 CNS) | growth (SNB-19 CNS) | growth (U251 CNS) | growth (PC-3 prostate) | growth (SK-MEL-5 melanoma) | growth (UACC-62 melanoma) | growth (LOX IMVI melanoma) | growth (SK-MEL-28 melanoma) |
| --- | --- | --- | --- | --- | --- | --- | --- | --- | --- | --- | --- | --- | --- | --- | --- | --- | --- | --- | --- | --- |
| Clc1ccc(C2=NN(c3ccccc3)[C@H](c3cn(-c4ccccc4)nc3-c3ccccc3)C2)cc1 | 119% | 111% | 103% | 96.6% | 106% | 109% | 108% | 107% | 92.2% | 109% | 103% | 94.6% | 97% | 103% | 93.1% | 93.9% | 114% | 107% | 96.4% | 110% |
| O=S(=O)(Nc1ncccn1)c1ccc(Nc2ccc3nnc(-c4ccncc4)n3n2)cc1 | 108% | 102% | 97.6% | 92.2% | 118% | 98.3% | 100% | 95.2% | 103% | 97.7% | 99.3% | 116% | 86.9% | 99.7% | 102% | 102% | 100% | 99.1% | 95.1% | 99.1% |
| CCCCC(O)Cn1ncc(C(=O)OCC)c1NC(=O)NCc1ccccc1C(F)(F)F (stereo not given) | 102% | 71.8% | 93.2% | 92.2% | 106% | 97.7% | 94.3% | 95.9% | 93.7% | 95.2% | 98% | 107% | 92.6% | 94.4% | 95.3% | 86.6% | 95.9% | 87.6% | 98.4% | 111% |
| Cc1c(C)n(CC(O)CNC2CCCCC2C)c2ccccc12 (stereo not given) | -67.2% (active) | 4.09% (active) | -64.1% (active) | -9.38% (active) | -90.2% (active) | -42.5% (active) | -45.7% (active) | -87.3% (active) | -75.8% (active) | -59.4% (active) | -16.2% (active) | -49.6% (active) | -38.7% (active) | 62% | -52.1% (active) | -24% (active) | -86.2% (active) | -84.7% (active) | -83.1% (active) | -85.2% (active) |
| Nc1nc2c(s1)CCc1c-2c(Br)n(Cc2ccccc2)c1Br | 109% | 15.4% | 37.8% | 80.9% | 17.9% | 89.1% | 120% | 93.4% | 96.9% | 91.8% | 50.8% | 97.6% | 89.5% | 105% | 91.6% | 89.1% | 89.3% | 78.3% | 86.1% | 100% |
| O=C1/C(=C/c2ccc(Cl)cc2)N=C(c2ccccc2)N1CCc1cccs1 | 48.4% | 62.3% | 65% | 64.8% | 69.9% | 74.7% | 51.5% | 40.3% | 56.3% | 42.2% | 10.2% | 0.797% (active) | 31.1% | 64.5% | 44.5% | 59% | 84.7% | 55.7% | 30.1% | 77.4% |
| CCCCOC(=O)C1OC(Oc2ccc3c(C)cc(=O)oc3c2)[C@@H](OC(C)=O)C(OC(C)=O)C1OC(C)=O (stereo not given in full) | 104% | 106% | 89.1% | 104% | 106% | 97.4% | 96.1% | 96% | 93.9% | 93.9% | 99.2% | 104% | 86.3% | 99.1% | 100% | 104% | 101% | 97% | 94.5% | 108% |
| O=c1[nH]c(=O)n(Cc2ccc(F)cc2)cc1F | 110% [50 µM] | 86.7% [50 µM] | 101% [50 µM] | 101% [50 µM] | 111% [50 µM] | 99.1% [50 µM] | 101% [50 µM] | 100% [50 µM] | 83.9% [50 µM] | 109% [50 µM] | 99.5% [50 µM] | 114% [50 µM] | 104% [50 µM] | 100% [50 µM] | 98.7% [50 µM] | 107% [50 µM] | 104% [50 µM] | 101% [50 µM] | 96.4% [50 µM] | 109% [50 µM] |
| COC(=O)c1c2c(c(C)[n+]([O-])c1C)C(=O)C=C(NCc1cccc(OC)c1)C2=O | -99.1% (active) | -23.6% (active) | -98.9% (active) | -17.4% (active) | -46.7% (active) | -16.1% (active) | -97.5% (active) | -92.3% (active) | -87.1% (active) | -83.4% (active) | -74.8% (active) | 2.57% (active) | -97.7% (active) | -88.4% (active) | -39.3% (active) | -2.04% (active) | -97.2% (active) | -68.1% (active) | -79.7% (active) | -22.3% (active) |
| CCN(CC)CCCNc1ccc(C)c2sc3ccccc3c(=O)c12 | 43.2% | -7.56% (active) | -61.7% (active) | -12.1% (active) | 1.02% (active) | 48.1% | 32.5% | 51.5% | -61.3% (active) | -64.8% (active) | -13.3% (active) | -24.2% (active) | 47.1% | 46.7% | 15.4% | 22.7% | -99.4% (active) | -49.2% (active) | -93.4% (active) | -80% (active) |
| CCCCCCCC/C=C\CCCCCCCCOc1cccc(CC(=O)NCC[N+]2(C)CCCC2)c1 | 92.7% | 60.2% | 88.9% | 81.6% | 13% | 65.5% | 96.4% | 98.8% | 98.9% | 89.2% | 98.7% | 38.5% | 53.3% | 62.6% | 53.5% | 36.3% | 94.1% | 71.7% | 87% | 98.6% |
| COc1ccc2nc(-n3nc(C)cc3C)c(-n3nc(C)cc3C)nc2c1 | 128% | 114% | 108% | 103% | 104% | 119% | 98.7% | 107% | 119% | 102% | 102% | 100% | 116% | 102% | 106% | 105% | 100% | 105% | 101% | 107% |
| O=S(=O)(Nc1ccccc1Cl)c1ccc(-c2cnc(C3CC3)o2)cc1 | 13.5% | 20.1% | 47.3% | 34.8% | -27% (active) | 53.5% | 12.2% | -22.7% (active) | 69.4% | 19% | 24.4% | 12.5% | -13.4% (active) | 39.2% | 25% | 19.6% | 17.3% | 40.2% | 44.5% | 59.3% |
| COc1cc(-c2nc(SC(C)C)nc(Nc3ccccc3C)c2C#N)cc(OC)c1OC | 113% | 98.6% | 104% | 102% | 120% | 106% | 102% | 103% | 113% | 104% | 102% | 109% | 108% | 100% | 108% | 104% | 102% | 97.2% | 102% | 107% |
| COc1ccc(/C=C2\SC(=O)N(CN3CCN(c4cc5c(cc4F)c(=O)c(C(=O)O)cn5C4CC4)CC3)C2=O)cc1 | 109% | 114% | 97.6% | 106% | 108% | 99% | 99.6% | 107% | 96.7% | 88.6% | 106% | 111% | 85.1% | 100% | 99.8% | 97.6% | 97.2% | 98.1% | 79.9% | 112% |
